# From PubChem BioAssay
# PERK inh – blocks human PERK kinase; CHO PERK-DD fusion, SEAP luminescence translation reporter; inhibition, % at 5.6 µM; 0.17% of 220,000 active; AID 1416;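 active means inhibition above the mean inhibition of all tested compounds plus 3 SD, set separately per screening campaign, cut at about 2.9% in these data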;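 further: PERK kinase domain activated by AP20187 dimerizer at 100 nM; 0% = DMSO with dimerizer and 100% = rapamycin at 8.4 µM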
# eIF4H inh – inhibitors of RNA binding by human eIF4H | Q15056 | eIF4H fluorescence polarization binding assay | inhibition, % at 35 µM | 0.94% of 290,000 active;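 further: calls also rest on retests at 20 µM and on dose response follow-up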
# eIF4E-4G inh – eIF4E/eIF4G interaction inhibition in translation initiation; TR-FRET eIF4E-eIF4GI(517-606) binding, 2 h; 0.37% of 220,000 active; inhibition, % at 21.7 µM;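 active means inhibition above about 30%, limit read from the data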;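 further: 0% = full FRET control wells and 100% = background wells lacking eIF4GI fragment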
# Target sequence (P63073 whole entry, looked up, the tested form may be a part): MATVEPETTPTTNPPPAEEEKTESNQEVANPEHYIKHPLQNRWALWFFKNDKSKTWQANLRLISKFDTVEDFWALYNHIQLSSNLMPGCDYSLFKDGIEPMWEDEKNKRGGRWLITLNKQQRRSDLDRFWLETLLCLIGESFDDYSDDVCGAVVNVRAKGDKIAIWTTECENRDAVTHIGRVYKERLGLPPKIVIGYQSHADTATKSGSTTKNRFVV
# Target sequence (Q04637 whole entry, looked up, the tested form may be a part): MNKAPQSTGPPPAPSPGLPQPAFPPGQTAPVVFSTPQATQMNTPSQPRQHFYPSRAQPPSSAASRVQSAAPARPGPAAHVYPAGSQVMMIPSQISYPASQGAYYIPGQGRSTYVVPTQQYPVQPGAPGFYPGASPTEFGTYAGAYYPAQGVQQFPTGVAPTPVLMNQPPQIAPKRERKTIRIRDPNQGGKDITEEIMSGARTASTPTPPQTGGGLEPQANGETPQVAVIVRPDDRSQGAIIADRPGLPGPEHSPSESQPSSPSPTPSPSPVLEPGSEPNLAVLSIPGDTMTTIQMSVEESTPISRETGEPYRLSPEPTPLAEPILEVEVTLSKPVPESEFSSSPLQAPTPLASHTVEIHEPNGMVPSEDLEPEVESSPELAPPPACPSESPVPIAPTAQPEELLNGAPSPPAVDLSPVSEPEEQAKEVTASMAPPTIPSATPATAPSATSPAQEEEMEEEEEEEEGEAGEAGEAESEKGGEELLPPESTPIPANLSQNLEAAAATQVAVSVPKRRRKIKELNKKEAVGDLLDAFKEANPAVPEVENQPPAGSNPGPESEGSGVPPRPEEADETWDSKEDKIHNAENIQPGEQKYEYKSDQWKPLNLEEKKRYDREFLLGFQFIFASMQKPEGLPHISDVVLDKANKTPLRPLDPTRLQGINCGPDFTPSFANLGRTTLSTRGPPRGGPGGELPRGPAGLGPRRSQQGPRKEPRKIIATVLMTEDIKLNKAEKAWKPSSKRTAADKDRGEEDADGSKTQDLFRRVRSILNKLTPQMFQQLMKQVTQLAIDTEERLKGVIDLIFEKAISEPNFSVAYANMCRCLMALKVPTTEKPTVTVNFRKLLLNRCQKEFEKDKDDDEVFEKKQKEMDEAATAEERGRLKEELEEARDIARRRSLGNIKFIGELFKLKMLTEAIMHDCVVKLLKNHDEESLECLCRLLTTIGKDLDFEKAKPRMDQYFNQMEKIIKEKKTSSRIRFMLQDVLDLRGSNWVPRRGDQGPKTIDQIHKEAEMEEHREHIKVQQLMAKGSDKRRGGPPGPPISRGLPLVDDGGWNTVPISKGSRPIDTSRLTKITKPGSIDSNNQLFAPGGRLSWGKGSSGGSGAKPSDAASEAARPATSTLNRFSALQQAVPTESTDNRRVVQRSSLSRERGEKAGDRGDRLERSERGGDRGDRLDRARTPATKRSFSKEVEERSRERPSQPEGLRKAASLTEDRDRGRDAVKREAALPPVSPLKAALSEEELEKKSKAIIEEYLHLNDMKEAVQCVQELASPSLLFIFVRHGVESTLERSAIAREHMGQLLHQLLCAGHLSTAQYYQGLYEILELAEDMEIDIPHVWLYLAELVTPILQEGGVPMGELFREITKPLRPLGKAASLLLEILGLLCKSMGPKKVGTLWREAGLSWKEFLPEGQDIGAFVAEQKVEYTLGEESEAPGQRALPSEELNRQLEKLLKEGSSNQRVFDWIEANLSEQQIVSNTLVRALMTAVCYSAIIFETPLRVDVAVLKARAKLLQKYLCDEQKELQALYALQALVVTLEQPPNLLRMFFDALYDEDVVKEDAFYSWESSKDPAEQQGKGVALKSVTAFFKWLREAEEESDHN
# PABP FP inh – blocks human PABP binding to poly(A) RNA | 1% of 290,000 active | inhibition, % at 35 µM | fluorescence polarization | AID 2014 | P11940;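 further: calls also rest on retests at 20 µM and on dose response follow-up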
# MLLE-PAM2 inh – inhibitors of microRNA-mediated deadenylation, human PABP1 MLLE binding | P11940 | GST-MLLE / FITC-PAM2 fluorescence polarization | inhibition, % at 20 µM | 0.36% of 360,000 active; in the data active means inhibition above about 35%, passing the limit was not always enough;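 further: plate controls were DMSO wells with GST-MLLE for no effect and wells lacking GST-MLLE protein for full effect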
# The depositor's hits bear a star; i = inactive; ? = inconclusive; nt = not tested or not shown; + = active, no number; ! = repeats disagree; [ ] = another dose, or the depositor's remark. Rows were chosen to be rich in hits. Some 1.6% of all compounds tested hit in one or more screens of this group. Unless noted, how the calls were made is not given here.
SMILES,PERK inh,eIF4H inh,eIF4E-4G inh,PABP FP inh,MLLE-PAM2 inh
CCN(CC)C(=O)CSc1nnc2nnc3cc(C)ccc3n12,2,?,6,?,40*
CCNc1nc(NCC)n2c(SCc3nc4ccccc4c(=O)[nH]3)nnc2n1,1,6,-2,0,-68
CCOC(=O)N1CCC(N(C(=O)Nc2ccc(CC)cc2)C(C)CC)CC1 (stereo not drawn),1,6,0,1,-3
Cc1ccccc1NS(=O)(=O)c1ccc(OCC(=O)NCc2cccnc2)cc1,0,-7,1,-4,-1
C[C@]12CS(=O)(=O)C[C@H]1SC(=S)N2c1ccccc1,4.7*,5,3,21,-7
O=c1c(-c2c(O)cc(O)c3c(=O)cc(-c4ccc(O)cc4)oc23)c(-c2ccc(O)cc2)oc2cc(O)cc(O)c12,nt,95*,2,65*,-14
Fc1ccc(-c2nc3cnccn3c2NC2CCCC2)cc1,1,9,1,7,6
Oc1ccc(/C=N/Nc2cc(N3CCCC3)nc(N3CCCC3)n2)cc1,-1,51,-3,?,70*
COc1ccc(Cn2c(C)nc3c(c2=O)c2nc4ccccc4nc2n3Cc2ccco2)cc1,nt,nt,nt,nt,-33
COC(=O)C(C)Sc1nnc(Cc2cc(=O)[nH]c(=O)[nH]2)n1-c1ccc(Cl)cc1 (stereo not drawn),0,79,4,119,24
CCOc1ccc2oc(C(=O)N(C)CC(=O)Nc3ccc(OCC)c(OCC)c3)c(C)c2c1,nt,nt,nt,nt,-39
O=C(OCCN1C(=O)c2cccc3c(N4CCOCC4)ccc(c23)C1=O)c1cc(Cl)cc(Cl)c1,0,?,33*[fluorescence artefact?],-11,nt
C/C=C/c1ccc(OCCCCNCc2ccco2)c(OC)c1,-1,8.0*,0,84*,1
O=C(NC(=S)NNC(=O)c1ccccc1[N+](=O)[O-])c1ccccc1,1,-8,-9,6,34
Cc1ccc(N/C=C2/Sc3ccccc3NC2=O)cc1,0,?,3,+,-36
O=C(O)CNS(=O)(=O)Cc1ccccc1,0,-2,6,1,6
O=C1CCn2c1c(O)c1ccccc1c2=O,nt,nt,nt,nt,45*
Cc1cccc(C)c1NC(=O)CSc1nnc(-c2ccco2)c(-c2ccco2)n1,0,100*,14,80*,30
CC[n+]1c(C)sc2sc3ccccc3c21,1,15,-2,55*,nt
Cc1cc2c(N)cccc2nn1,1,96*,-1,88*,14
CN(Cc1ccccc1)C(=O)COC(=O)/C=C/c1ccco1,0,82*,48*,25*,5
CCN(CC)S(=O)(=O)c1ccc2c(c1)nc(SCn1nnc3ccccc3c1=O)n2CC,-1,-9,-2,-6,43*
COc1cc(C(C#N)N2CCOCC2)ccc1O (stereo not drawn),3.5*,4,-3,2,7
O=C1CS/C(=N/N=C/c2ccccc2)N1c1ccc(O)cc1,nt,17,nt,2,10
O=C(CSc1nnc(-c2ccco2)o1)c1ccccc1Cl,2,-2,0,10,-12
SMILES,PERK inh,eIF4H inh,eIF4E-4G inh,PABP FP inh,MLLE-PAM2 inh
CCCCn1c(N)c(N(Cc2ccccc2OC)C(=O)COc2ccccc2OC)c(=O)[nH]c1=O,nt,nt,nt,nt,-16
O=C(CSc1nnc(-c2ccccc2)c(-c2ccccc2)n1)NCc1ccco1,0,3,4,0,10
CC(=O)Nc1cccc(NC(=O)c2cc(-c3ccccn3)nc3ccc(Cl)cc23)c1,nt,52,nt,26*,-3
CS(=O)(=O)N(Cc1ccccc1)c1ccc(C(=O)NCCSCc2ccco2)cc1,-1,19,-2,-14,45*
C=CCn1c(-c2cc(OC)c(OC)c(OC)c2)n[nH]c1=S,1,12,44*,3,-24
CCn1c(-c2ccco2)n[nH]c1=S,-1,-3,-2,-3,12
O=[N+]([O-])c1ccc(N2CCOCC2)cc1SCc1ccco1,0,86*,-1,+,5
CCOC(=O)c1c(NC(=O)C(Sc2ccccc2)c2ccccc2)sc(C(=O)N(C)C)c1C (stereo not drawn),-1,+,4,66*,16
CCOc1ccc(/C=C2\NC(=S)NC2=O)cc1,1,3,-3,6,-110
Cc1ccccc1N=Nc1c(C)[nH]n(-c2ccccc2)c1=O,1,-3,59*,-6,nt
Cc1ccc(Nc2nc(N)c([N+](=O)[O-])c(NCCO)n2)cc1,-1,5,-1,10,-9
CC1CCCCC12NC(=O)N(CC(=O)Nc1sc3c(c1C(N)=O)CCC3)C2=O (stereo not drawn),-1,78*,1,74*,-7
COc1ccc(CCN2CC(C(=O)N3CCC(OC)CC3)CCC2=O)cc1 (stereo not drawn),nt,1,nt,-4,4
CC(=O)Nc1cc(-c2nn(C)c(=O)c3ccccc23)ccc1N1CCOCC1,-3,?,-1,+,-7
COc1cccc(C2c3[nH]c4ccccc4c3CCN2C(=O)Cn2cncn2)c1OC (stereo not drawn),1,-7,-1,2,1
O=C(NNC(=O)c1ccccc1F)c1ccc2nc[nH]c2c1,nt,23,nt,13,-11
O=C1C=C(N2CCCCC2)C2(CCCCC2)O1,0,-3,0,-7,0
O=C(O)c1ccccc1Nc1cc(Cl)c2nonc2c1[N+](=O)[O-],nt,11,nt,10,42*
CC(=O)Nc1ccc(C(=O)OCC(=O)N(c2ccccc2)C2CCCCC2)cc1,nt,nt,nt,nt,-50
Cc1ccc2c(c1)NCC(C(=O)NC1CCCCC1)O2 (stereo not drawn),0,0,-7,-8,-1
CCCCOc1ccc(C(=O)NCC(=O)NCCOc2ccccc2)cc1,nt,nt,nt,nt,8
COC(=O)c1ccc2c(=O)n(NC(=O)C(c3ccccc3)c3ccccc3)c(=S)[nH]c2c1,-1,3,-38,2,38*
CCN1CCN(C(=S)c2ccc(OCC(=O)NCc3ccccc3)cc2)CC1,1,3,1,-5,22
CCc1ccc([C@@H]2C[C@H]3[C@@H](CN2S(=O)(=O)c2ccc(C)cc2)C(=O)C[C@@H](c2ccccc2F)N3S(=O)(=O)c2ccc(C)cc2)cc1,nt,nt,nt,nt,-12
COc1ccc(/C(O)=C2/C(=O)C(=O)N(CC3CCCO3)C2c2cccc(OC)c2)cc1 (stereo not drawn),0,1,5,2,-13
SMILES,PERK inh,eIF4H inh,eIF4E-4G inh,PABP FP inh,MLLE-PAM2 inh
CC(CN1CCCCC1)C(=O)NNC(=O)C12CC3CC(CC(C3)C1)C2 (stereo not drawn),0,2,-7,8,4
CSc1ccc(/C=N/Nc2cccc(C(=O)O)c2)cc1,0,104,35*,10,9
O=C(CSc1ccc(-c2ccncc2)nn1)c1ccccc1,-1,-8,0,-4,38*
C[C@@H]1CCC(=O)N(C[C@@H](C)CSc2ccccc2)CC1,nt,-3,nt,-2,12
O=C(COC(=O)c1ccccc1)NCC1CCCO1 (stereo not drawn),1,-1,-3,8,12
Cc1ccc(Nc2c([N+](=O)[O-])ccc3c2=NC2(CCCCC2)N=3)cc1,1,-4,5,-13,39*
